Results on 23 compounds are retold here after PubChem BioAssay.

Assay [1] concerns Aerobactin synthetase IucA (Klebsiella pneumoniae). Kind of assay: inhibition of K. pneumoniae IucA enzyme – biochemical, Tocris library, absorbance (AID 1345561).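 Also: 100% = enzyme without compound and 0% = no enzyme.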 To be noted: purified IucA enzyme assay, absorbance (OD) read-out; stronger effect = lower value;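 tested at 8 µM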.
Assay [2] can be described thus: viability loss with induced miR-34 in A549 – imaging, A549 dox-inducible miR-34, nuclei and caspase counts, primary screen (AID 1347080;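 active = compounds whose cell count with miR-34 switched on is under 0.7 times the count with it off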). The settings on record: A549 miR-34 inducible, Hoechst nuclei count, 48 h.
A short description of assay [3]: galactose survival enhancers in mitochondrial complex I cybrids – cell-based, galactose medium, ATP luminescence, primary screen (AID 1645843;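 active = z-score of at least 1.8 in each of two replicates, scored against plate mean and spread of sample wells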;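 also: positive z means more ATP and so rescue of galactose-driven cybrid death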). To be noted: complex I mutant cybrid cells, 72 h, stronger effect = higher value.
In assay [4] the test system is Hepatitis C virus NS3 helicase. Put plainly: blockers of NS3h binding to ssDNA – biochemical, fluorescence polarization, LOPAC1280 library, primary screen (AID 687035; in the data active = inhibition above about 37%). The settings on record: Purified HCV NS3 helicase, Cy5-dT15 ssDNA binding fluorescence polarization; stronger effect = higher value; concentration not given here. (Polarisation of emitted light reports the rotation of a fluorescent probe.)

Assay [5] is described as follows: compounds altering Cy5-DNA-NS3h complex signal – biochemical, LOPAC1280, artefact control for HCV NS3 helicase inhibitor project (AID 687037). The settings on record: Cy5-DNA-NS3h complex fluorescence interference counterscreen. (In general: A counterscreen serves to expose hits that act by an unwanted route or on another target.)
Assay [6] in a line: MELAS cybrid and Rieske KO viability enhancers – cell-based, MELAS cybrids, Rieske KO mouse fibroblasts, CellTiter-Glo, primary screen (AID 1508586;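 active = mean z-score across replicates of 1.96 or higher in either the MELAS or the Rieske mutant cell line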;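 also: z relative to plate mean and SD of compound and empty wells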). The settings on record: low glucose.
A short description of assay [7]: compounds altering circadian rhythm period length – cell-based, LOPAC library, luminescence reporter (AID 2774).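 Also: values are relative to mean of DMSO wells on each plate.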 To be noted: circadian reporter cells, at 7 µM, actives lie on both sides.
The mark [8] stands for this setting: stronger effect = lower value, cell number ratio, induced over uninduced.
[9] abbreviates: measured here: relative caspase fold change +Dox/-Dox.
Setting [10] is: measured here: total cells with miR-34 induction, stronger effect = lower value.
Setting [11] is: measured here: total cells without miR-34 induction.

Where “and” joins values, the source holds several entries; their conditions need not be identical. Identical values can stand only once. Calls of active or inactive are those of the source. Unless noted, no rule for the calls is given here.

Turning to `CN1[C@@H]2CC[C@H]1CC(OC(=O)N1Cc3ccccc3NC1=O)C2` (stereo not given in full), the remaining activity – broadly, the signal under treatment as a percentage of the control signal – in assay [1] is 119% (inactive). For the same compound, the fold change in assay [2] (setting [8]) was 0.979 (inactive); in assay [2] (setting [9]), 1.11. In addition, the figures for the cell count in assay [2] (setting [10]) and in assay [2] (setting [11]) were 8310 and 8490, respectively. In assay [3], the z-score was 0.365 (inactive).
Consider `CCN1C[C@]2(COC(=O)c3ccccc3N3C(=O)C[C@H](C)C3=O)CC[C@H](OC)[C@]34C2[C@H](OC)[C@](O)([C@H]13)[C@@]1(O)C[C@H](OC)[C@H]2C[C@@H]4[C@@H]1[C@H]2OC`, for which the remaining activity in assay [1] is 128% (inactive). Besides, the fold change was 0.94 (inactive) in assay [2] (setting [8]) and 0.834 in assay [2] (setting [9]). The cell count amounted to 8220 in assay [2] (setting [10]) and 8740 in assay [2] (setting [11]). Moreover, the z-score in assay [3] was -0.21 (inactive).
Consider `C[C@H](N)Cn1ccc2cc(F)c(Cl)cc21`, for which the remaining activity in assay [1] is 103% (inactive). The fold change in assay [2] (setting [8]) is 0.874 (inactive); in assay [2] (setting [9]), 1.05. The cell count in assay [2] (setting [10]) turned out to be 7990; in assay [2] (setting [11]), 9140. Besides, in assay [3], the z-score is -0.575 (inactive).
As to `CC(=O)N1CC[N+](C)(C)CC1`, in assay [1], the remaining activity is 90.4% (inactive). Besides, the fold change was 0.94 (inactive) in assay [2] (setting [8]) and 0.788 in assay [2] (setting [9]). Also, the cell count in assay [2] (setting [10]) was 9100; in assay [2] (setting [11]), 9680. Besides, the z-score in assay [3] is 0.25 (inactive).
Regarding `C[C@H](Cc1ccc(OCC(=O)O)cc1)NC[C@H](O)c1cccc(Cl)c1`, in assay [1], the remaining activity is 121% (inactive). The fold change was 0.941 (inactive) in assay [2] (setting [8]) and 0.725 in assay [2] (setting [9]). Also, the cell count in assay [2] (setting [10]) stood at 7990; in assay [2] (setting [11]), 8500. The z-score in assay [3] was -0.27 (inactive).
In the case of `Cc1[nH]c2ccc(Cl)cc2c1C1=CCNCC1`, the remaining activity in assay [1] is 103% (inactive). Also, the fold change in assay [2] (setting [8]) is 0.919 (inactive); in assay [2] (setting [9]), 1.4. Further, the cell count in assay [2] (setting [10]) stood at 7850; in assay [2] (setting [11]), 8550. For the same compound, the z-score in assay [3] was -0.42 (inactive).
Regarding `NC=Nc1ccc2[nH]c3c(c2c1)C[C@@]1(O)C2Cc4ccc(O)c5c4[C@@]1(CCN2CC1CC1)[C@H]3O5`, the remaining activity in assay [1] was 121% (inactive). Also, the values for the fold change in assay [2] (stronger effect = lower value) and in assay [2] (setting [9]) were 0.975 (inactive) and 1.22, respectively. Further, the figures for the cell count in assay [2] (setting [10]) and in assay [2] (setting [11]) were 9860 and 10100, respectively. In addition, the z-score in assay [3] is -0.38 (inactive).
For `O=C(O)Cc1cccnc1C(=O)O`, in assay [1], the remaining activity was 108% (inactive). Besides, the fold change is 0.98 (inactive) in assay [2] (setting [8]) and 0.669 in assay [2] (setting [9]). Also, the cell count in assay [2] (setting [10]) amounted to 8790; in assay [2] (setting [11]), 8970. For the same compound, the z-score in assay [3] was 0.32 (inactive).
Consider `O=C1Nc2ccccc2C2(CCN(CCc3ccc(C(F)(F)F)cc3)CC2)O1`, for which the remaining activity in assay [1] was 102% (inactive). In addition, the fold change in assay [2] (setting [8]) is 1.06 (inactive); in assay [2] (setting [9]), 0.675. Moreover, the cell count was 4790 in assay [2] (setting [10]) and 4500 in assay [2] (setting [11]). Also, the z-score in assay [3] was -0.66 (inactive).
`O=C1CN=C(c2cccc(Br)c2)c2oc3ccccc3c2N1`: the remaining activity in assay [1] is 121% (inactive). Moreover, the fold change was 1.01 (inactive) in assay [2] (setting [8]) and 1.75 in assay [2] (setting [9]). In addition, the results for the cell count in assay [2] (setting [10]) and in assay [2] (setting [11]) were 2110 and 2080, respectively. For the same compound, in assay [3], the z-score is -0.285 (inactive).
Regarding `COc1ccc2c(c1)c(CCN1CCOCC1)c(C)n2C(=O)c1cccc(Cl)c1Cl`, the inhibition (usually the drop in the measured response relative to a control, in per cent) in assay [4] is -1% (inactive). Besides, the fluorescence ratio (interference) in assay [5] was 1.1 (inactive). Besides, the remaining activity in assay [1] is 101% (inactive). Moreover, the fold change in assay [2] (setting [8]) is 0.915 (inactive); in assay [2] (setting [9]) it was 1.25. Also, the values for the cell count in assay [2] (setting [10]) and in assay [2] (setting [11]) were 6500 and 7100, respectively. Further, in assay [3], the z-score was -0.005 (inactive).
`CCOC(=O)c1ncc2[nH]c3ccc(OCc4ccccc4)cc3c2c1COC`: the remaining activity in assay [1] is 105% (inactive). The fold change in assay [2] (setting [8]) was 0.974 (inactive); in assay [2] (setting [9]), 1.71. For the same compound, the cell count in assay [2] (setting [10]) was determined as 2080; in assay [2] (setting [11]), 2130. Further, in assay [3], the z-score is -0.79 (inactive).
As to `Cc1cccc(C(C)c2cnc[nH]2)c1C` (stereo not given), in assay [1], the remaining activity is 123% (inactive). Besides, the z-score in assay [6] (MELAS cybrid survival, CellTiter-Glo 48 h, stronger effect = higher value) was 0.00954 (inactive) and -0.104 (inactive) and -0.218 (inactive); in assay [6] (Rieske KO mouse fibroblast survival, CellTiter-Glo 72 h) it was 0.0551 and -0.0823 and -0.0306; in assay [3] it was -0.255 (inactive).
On to `O=C(O)CCC(CP(=O)(O)O)C(=O)O` (stereo not given), for which, in assay [1], the remaining activity was 113% (inactive). Further, the fold change in assay [2] (setting [8]) was 0.917 (inactive); in assay [2] (setting [9]), 0.521. Also, the cell count is 9040 in assay [2] (setting [10]) and 9860 in assay [2] (setting [11]). Also, the z-score in assay [3] is -0.22 (inactive).
Turning to `O=C1CSC(c2ccccc2Cl)c2cc(Cl)ccc2N1` (stereo not given), in assay [1], the remaining activity was 115% (inactive). Moreover, the fold change was 0.848 (inactive) and 0.875 (inactive) in assay [2] (stronger effect = lower value); 1.12 and 0.874 in assay [2] (setting [9]). Moreover, the cell count in assay [2] (setting [10]) is 2450 and 7360; in assay [2] (setting [11]), 2880 and 8400. The z-score in assay [3] is -0.095 (inactive).
For `O[C@H]1[C@H](O)[C@@H](O)CN2CC[C@H](O)[C@H]12`, the remaining activity in assay [1] is 107% (inactive). The fold change in assay [2] (stronger effect = lower value) was 0.875 (inactive) and 0.917 (inactive); in assay [2] (setting [9]), 1.02 and 1.4. Besides, the cell count in assay [2] (setting [10]) is 4910 and 9170; in assay [2] (setting [11]) it was 5610 and 10000. Besides, the z-score in assay [3] was 0.34 (inactive).
On to `C(=C\c1ccccc1)/CN1CCN(CCOC(c2ccccc2)c2ccccc2)CC1`, for which the remaining activity in assay [1] is 119% (inactive). Also, the fold change was 0.938 (inactive) in assay [2] (setting [8]) and 0.604 in assay [2] (setting [9]). The cell count came to 5420 in assay [2] (setting [10]) and 5780 in assay [2] (setting [11]). Also, the z-score in assay [3] was -1.21 (inactive).
As to `S=C=Nc1cccc(C2(N3CCCCC3)CCCCC2)c1`, in assay [7], the period change is 0.05 h (inactive). The remaining activity in assay [1] was 122% (inactive). Further, the fold change in assay [2] (setting [8]) was 0.942 (inactive); in assay [2] (setting [9]), 0.732. In addition, the cell count in assay [2] (setting [10]) was found to be 9100; in assay [2] (setting [11]), 9670. In assay [3], the z-score is 0.62 (inactive).
As to `CC(C)(C)NCC(O)COc1cccc2[nH]c(C#N)cc12` (stereo not given), in assay [1], the remaining activity is 115% (inactive). Moreover, the values for the fold change in assay [2] (setting [8]) and in assay [2] (setting [9]) were 0.911 (inactive) and 1.8, respectively. Besides, the results for the cell count in assay [2] (setting [10]) and in assay [2] (setting [11]) were 9030 and 9910, respectively. In addition, the z-score in assay [3] is 0.025 (inactive).
Regarding `CC(C)(Cc1c[nH]c2ccc(Cl)cc12)NCCOc1ccccc1OCC1CC1`, the remaining activity in assay [1] is 119% (inactive). Further, the fold change in assay [2] (setting [8]) was 0.921 (inactive); in assay [2] (setting [9]), 1.09. The cell count was 226 in assay [2] (setting [10]) and 246 in assay [2] (setting [11]). Besides, in assay [3], the z-score is -1.23 (inactive).
As for `Oc1ccc2c3c1O[C@H]1c4oc5ccccc5c4C[C@@]4(O)C(C2)N(CC2CC2)CC[C@]314`, the remaining activity in assay [1] was 104% (inactive). Further, the fold change in assay [2] (stronger effect = lower value) was 0.944 (inactive); in assay [2] (setting [9]) it was 0.874. The cell count stood at 9060 in assay [2] (setting [10]) and 9600 in assay [2] (setting [11]). Also, the z-score in assay [3] was -0.325 (inactive).
Regarding `CN1CCN(c2ccc3ccccc3n2)CC1`, in assay [7], the period change is -0.045 h (inactive). The remaining activity in assay [1] was 109% (inactive). The fold change is 0.923 (inactive) in assay [2] (setting [8]) and 0.813 in assay [2] (setting [9]). For the same compound, the cell count amounted to 8930 in assay [2] (setting [10]) and 9670 in assay [2] (setting [11]). Besides, in assay [3], the z-score was -0.58 (inactive).
On to `CN(C(=O)Cc1ccccc1)C(CN1CCCC1)c1ccccc1` (stereo not given), for which, in assay [1], the remaining activity is 116% (inactive). Further, the fold change was 0.952 (inactive) in assay [2] (setting [8]) and 0.864 in assay [2] (setting [9]). For the same compound, the cell count in assay [2] (setting [10]) was found to be 8670; in assay [2] (setting [11]) it was 9110. The z-score in assay [3] is 0.03 (inactive).
